# Results filed as inconclusive are left out. Calls of active or inactive are those of the source. The call rests on the fitted dose curve; in most records, active means well fitted cell-killing curve with a large enough effect; inconclusive means small, poorly fitted or top-dose-only effect, or effect the other way; inactive means no such curve, though single readings can be large or run the other way.
# Assay: Viability qHTS for spleen associated tyrosine kinase inhibitor (SYKi) drug resistant MV4-11 cells (AID 1963824); further: nearly all actives have a fitted effect of over 35% in size
# Details: SYKi-resistant MV4-11 viability, CellTiter-Glo, 72 h; series mostly up to 45 µM
# In short: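 SYK inhibitor-resistant MV4-11 AML cells, 500 per well, added to predispensed compounds and incubated 72 hr at 37 C, 5% CO2. Viability measured by CellTiter-Glo luminescence after 10 min at room temperature.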
# Potency means the concentration at half of the fitted maximal effect.
row,SMILES,Potency
1,CO[C@@H]1[C@]2(O)C(=O)N3/C=C\C(C)(C)c4[nH]c5ccccc5c4/C=C\3C(=O)N2[C@]23[C@H](CO)C(C)(C)N2c2ccccc2[C@]13O,inactive
2,C=C1C(OC(C)=O)[C@@]23CCC4[C@](C)(C(=O)O)CCC[C@@]4(C)[C@]2(O)CC[C@H]1C3 (stereo partly drawn),inactive
3,N#C/C(=C(\N)Sc1ccc(N)cc1)c1ccccc1C(F)(F)F,7.31 µM (active)
4,CC1(C)C=Cc2c(ccc3c2[N+]([O-])=C2C3(O)CC34NC(=O)C5(CCCN5C3=O)CC4C2(C)C)O1 (stereo not drawn),inactive
5,CC#C[C@@H](CC(=O)O)c1ccc(OCc2ccc(CN3CCC4(C=Cc5ccccc54)CC3)s2)cc1,11.6 µM (active)
6,Cc1noc2c1-c1ccccc1C(c1ccc(Cl)cc1)=N[C@H]2CC(N)=O,0.332 µM (active)
7,COc1ccc(Cl)cc1NC(=O)Nc1cc(C)nc2ccccc12,14.6 µM (active)
8,CC(=O)O[C@@H]1C=C2[C@H](CC[C@@]3(C)[C@@]2(O)CC[C@H]2Cc4c([nH]c5ccccc45)[C@@]23C)O[C@@H]1C(C)(C)O,8.93 µM (active)
9,CNCCC(c1cccs1)c1ccc(O)c2ccccc12 (stereo not drawn),14.6 µM (active)
10,O=C1Cc2c([nH]c3ccc(Br)cc23)-c2ccccc2N1,5.8 µM (active)
11,Cc1c(-c2ccc3c(c2)OCO3)oc2ccc(C(O)C(C)O)cc12 (stereo not drawn),12.8 µM (active)
12,N#Cc1cccnc1N1CCN(C(=O)c2cccc(Cc3n[nH]c(=O)c4ccccc34)c2)CC1,0.186 µM (active)
13,CN(CC1COCCO1)S(=O)(=O)Nc1ccc2ccc3ncc(-c4cnn(C)c4)cc3c(=O)c2c1 (stereo not drawn),0.651 µM (active)

# From PubChem BioAssay (NCATS)
